# Assay outcomes as filed in PubChem.
# hgDAF-12 ag: H. glycines DAF-12 receptor agonists, primary screen, cell-based, luminescence, HEK293, GAL4 fusion, UAS-luciferase. HEK293 GAL4-hgDAF12 UAS-luciferase reporter, agonist luminescence; normalized to butyrate control. activation, % at 6.8 µM. Nuclear hormone receptor DAF-12 (Heterodera glycines), GAL4 fusion. 370,000 tested, 1.8% active;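 active = activation above a cutoff set at the mean of all screened compounds plus 3 SD, cut at about 10% in these data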;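 note: 0% = DMSO wells and 100% = sodium butyrate wells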
# FXN GAA850 act: FXN promoter activators, primary screen, cell-based, luciferase luminescence, HEK293 lucGAA850. HEK293 lucGAA850 FXN promoter luciferase reporter, 24 h; percent of 10 µM SAHA response. 360,000 tested, 0.56% active. activation, % at 6 µM;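 active = activation above the average of all compounds screened plus 3 SD, cutoff fixed separately per campaign, cut at about 7.5% in these data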;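 note: 0% = DMSO wells and 100% = 10 µM SAHA wells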
# hcDAF-12 act: H. contortus DAF-12 nuclear receptor activators, primary screen, cell-based, luminescence, HEK293, lit1-tk-luc reporter. HEK293 hcDAF-12 lit1-tk-luc reporter; 0% DMSO, 100% Δ7-dafachronic acid. activation, % at 6.8 µM. 370,000 tested, 1.4% active. AID 652067, 2013;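 active = activation above the mean of all tested compounds plus 3 SD, cut at about 5.5% in these data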;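 note: 100% = response to 3 µM Δ7-dafachronic acid high control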
# DAX1 inh-1: DAX1 (NR0B1) inhibitors, primary screen, cell-based, HEK293, Gal4-DAX1, luciferase luminescence; inhibition, % at 6.75 µM; HEK293 Gal4-DAX1 luciferase reporter; 340,000 tested, 0.99% active; Nuclear receptor subfamily 0 group B member 1 (Homo sapiens), P51843;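 active = inhibition above the mean over all tested compounds plus 3 SD, cut at about 4.2% in these data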;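 note: 0% = DAX1-transfected cells with DMSO and 100% = empty-vector control cells with DMSO; inhibition shows as a rise in luminescence from relieved DAX1 repression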
# Target sequence (P51843 207-470 limits assumed): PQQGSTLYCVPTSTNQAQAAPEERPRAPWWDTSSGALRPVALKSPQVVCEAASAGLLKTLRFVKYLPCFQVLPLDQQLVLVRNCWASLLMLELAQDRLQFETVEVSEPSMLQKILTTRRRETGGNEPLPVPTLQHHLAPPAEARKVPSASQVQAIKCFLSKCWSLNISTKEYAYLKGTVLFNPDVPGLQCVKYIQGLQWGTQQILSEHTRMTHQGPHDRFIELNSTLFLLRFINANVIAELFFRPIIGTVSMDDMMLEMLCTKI
# ssDAF-12 act: S. stercoralis DAF-12 nuclear receptor activators, primary screen, cell-based, luminescence, HEK293, GRIP1 co-expression, lit1-tk-luc. Nuclear hormone receptor DAF-12 (Strongyloides stercoralis). HEK293 ssDAF-12/GRIP1 lit1-tk-luc reporter; % of 3 µM dafachronic acid response. activation, % at 6.8 µM. 370,000 tested, 1% active. AID 652126, 2013;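 active = activation above the mean over all tested compounds plus 3 SD, cut at about 0.9% in these data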;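 note: 0% = DMSO-only wells and 100% = 3 µM delta7-dafachronic acid wells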
# DAX1 inh-2: DAX1 (NR0B1) inhibitors on StAR promoter, primary screen, cell-based, luminescence, SF-1 (NR5A1), full-length DAX-1; HEK293T StAR-luciferase reporter, SF-1/DAX-1 repression relief; inhibition, % at 6.8 µM; 370,000 tested, 1.1% active; AID 652010, 2013;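 active = inhibition above the mean over all tested compounds plus 3 SD, cut at about 3.6% in these data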;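 note: 0% = DAX-1 cells with DMSO and 100% = cells lacking DAX-1 with DMSO; higher inhibition means more luminescence from relief of DAX-1 repression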
# DAX1 inh confirm: DAX1 (NR0B1) inhibitors relieving SF-1 repression, confirmation, cell-based, luminescence, HEK293T, full-length DAX-1, SF-1 activated StAR promoter | shares compounds with DAX1 inh-2 | HEK293T StAR-promoter luciferase reporter, SF-1/DAX-1 repression | inhibition, % at 6.8 µM | 2,400 tested, 87% active | AID 652134, 2013;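 active = inhibition above the average of every tested compound plus 3 SD, cut at about 3.8% in these data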;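 note: 0% = DAX-1 cells with DMSO and 100% = no DAX-1 control cells with DMSO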
# SF1 AF2mut Luc: StAR reporter signal changes without DAX1, counter-screen for DAX1 inhibitor project, cell-based, luminescence, AF-2 mutant SF-1, transactivation; shares compounds with DAX1 inh-2; HEK293 StAR-luciferase, SF-1 AF2 mutant; inhibition, % at 6.8 µM; 2,400 tested, 78% active;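 active = inhibition above the mean of all tested compounds plus 3 SD, cut at about 3% in these data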;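 note: 0% = DAX-1 transfected cells with DMSO and 100% = cells without DAX-1 with DMSO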
# LXRb hcDAF ctr: LXR agonists, Gal4 luciferase reporter, confirmation, counter-screen for hcDAF-12 agonist project, cell-based, luminescence, HEK293, H. contortus campaign | 3,400 tested, under 10 active | shares compounds with hcDAF-12 act | HEK293 Gal4-LXR tk-luc reporter, 24 h; normalized: DMSO 0%, positive control 100% | AID 743027, 2013 | activation, % at 6.8 µM;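 active = mean percent activation of the reporter above a cutoff set as the average over tested compounds plus their standard deviation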
# hcDAF12 conf: H. contortus DAF-12 receptor agonists, confirmation, cell-based, luminescence, HEK293, lit1-tk-luc, triplicate | shares compounds with hcDAF-12 act | AID 743032, 2013 | 3,400 tested, 61% active | HEK293 hcDAF-12 lit1-tk-luc reporter; % of Δ7-dafachronic acid response | activation, % at 6.8 µM;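 active = mean activation across triplicate tests above the threshold derived from the earlier primary screen, cut at about 5.5% in these data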;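 note: 0% = DMSO only wells and 100% = 3 µM Δ7-dafachronic acid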
# * hit, by the source's call; · = no result shown. Most compounds without a hit are left out; they make up all but 4.5% or so of the library.
SMILES,hgDAF-12 ag,FXN GAA850 act,hcDAF-12 act,DAX1 inh-1,ssDAF-12 act,DAX1 inh-2,DAX1 inh confirm,SF1 AF2mut Luc,LXRb hcDAF ctr,hcDAF12 conf
Cc1cc(C(=O)COC(=O)C2=COCCO2)c(C)n1-c1cccc(F)c1,11*,1,7.2*,1,1.0*,9.3*,13*,4.0*,1,4
Cc1ccc(C)c(NC(=O)c2ccc3ccccc3n2)c1,11*,4,17*,1,2.6*,5.0*,15*,10*,2,22*
Cc1ccsc1/C=N/Nc1nc2ccccc2s1,20*,3,21*,3,5.5*,7.1*,16*,13*,2,23*
Fc1ccc(-c2nnc(-c3ccc4ccccc4c3)o2)cc1,20*,5,8.0*,1,2.1*,7.0*,11*,5.2*,2,12*
Nc1nn2cc(-c3ccccc3)nc2c2ccccc12,21*,7,19*,2,6.0*,11*,19*,10*,2,21*
COc1ccc(-c2cc(=O)c3c(O)c(OC)c(O)cc3o2)cc1,10,1,6.7*,-4,1.3*,5.1*,16*,8.3*,1,5
COc1cccc(/C=N/NC(=O)C(=O)N/N=C/c2cccc(OC)c2OC)c1OC,0,3,-1,-1,-1,0,·,·,·,·
CCCCN1CCCCC1(C)C(=O)NCc1cccs1 (stereo not given),-2,1,0,·,-1,-1,·,·,·,·
O=C(NNC(=O)C1CCN(c2ncccn2)CC1)c1ccc(F)cc1,-2,0,-1,0,-1,0,·,·,·,·
CC(=O)c1cccc(NC(=O)c2ccc(NS(C)(=O)=O)cc2)c1,-2,-1,-2,0,-1,0,·,·,·,·
CCOC(=O)C1CCN(C(=O)CSc2ccc(Cl)cc2)CC1,2,1,-2,0,-1,0,·,·,·,·
CC(NC(=O)CSc1ccccc1C(=O)O)C1CC2CCC1C2 (stereo not given),-1,1,-1,1,-1,0,·,·,·,·
Cc1ccc(OCc2cc(C(=O)N3CCCCCCC3)no2)cc1C,3,3,2,1,0,1,·,·,·,·
Cc1cccc(Cn2c(=O)n(Cc3ccco3)c(=O)c3ccccc32)c1,-2,3,-2,-1,-1,-1,·,·,·,·
C(=Cc1c[nH]c2ccccc12)c1ccc2ccccc2n1,18*,-1,20*,-2,5.2*,8.1*,8.0*,1,2,12*
NC(=O)c1ccsc1NC(=O)COC(=O)c1ccc(Cl)nc1,0,1,-2,1,-1,1,·,·,·,·
Cc1ccc(NC(=O)C(C)OC(=O)c2n[nH]c3ccccc23)cc1 (stereo not given),8,1,0,1,-1,1,·,·,·,·
O=C(NCCc1ccccc1)c1ccccc1NC(=O)C1CC=CCC1C(=O)O (stereo not given),11*,5,11*,0,1.2*,4.7*,7.6*,7.5*,0,7.2*
COC(=O)C1CN(CC(C)C)CCS(=O)(=O)N1Cc1cccc(Cl)c1 (stereo not given),0,·,-1,·,-2,0,·,·,·,·
CN(C(=O)CN1CCN(c2cc(-c3ccc(-c4ccccc4)cc3)ncn2)CC1)c1ccccc1,-1,0,-2,·,-2,-5,·,·,·,·
Cc1ccc(C(=O)Nc2ccc3c(c2)OCO3)cc1,13*,-4,20*,-2,3.3*,5.6*,11*,6.0*,2,14*
O=C(Nc1cccc(O)c1)C(=O)Nc1ccccn1,9,1,8.2*,-2,0,6.1*,10*,5.6*,1,4
CCc1ccc(NCc2nc3ccccc3c(=O)[nH]2)cc1,15*,5,11*,0,2.4*,5.1*,14*,9.3*,1,7.6*
NC(=O)c1ccccc1OCC(=O)Nc1ccc(Cl)c(Cl)c1,18*,4,11*,5.8*,2.2*,6.9*,21*,8.9*,2,11*
COc1cccc(C(=O)Nc2nnc(C(C)C)s2)c1,10,1,6.8*,0,0,4.8*,9.0*,3.1*,1,7.3*
O=C1c2ccccc2C(=O)C1c1ccc2ccccc2n1,20*,0,24*,4.2*,4.4*,5.8*,0,-3,2,21*
CC(C)CNC(=S)N(CCCN(C)C)Cc1cc2cc3c(cc2[nH]c1=O)OCCO3,2,2,-1,0,-1,1,·,·,·,·
COc1ccccc1NC(CC(=O)c1ccccc1)C(=O)OCC(=O)c1ccc(Br)cc1 (stereo not given),23*,4,20*,0,2.1*,7.8*,8.9*,-1,2,21*
